Screening results: PubChem BioAssay, NMMLSC
Most compounds without a hit are left out; they make up all but 2.9% or so of the library.
B2AR ag: beta2AR agonists driving receptor internalization, primary screen, cell-based, FAP fluorogen, flow cytometry. Am2.2-beta2AR cells. AID 504454, 2011. response, % (no concentration beside the values). Beta-2 adrenergic receptor (Homo sapiens), P07550. 340,000 tested, 0.43% active;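 active = response above a set limit, near 3 SD of response in nonfluorescent compounds, cut at about 42% in these data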
MEKK3 PB1 HTS: modulators of MEKK3-MEK5 PB1 binding, primary screen, biochemical, wildtype MEKK3, multiplex bead flow cytometry, Alexa488-MEK5. binding response (% of control), % at 10 µM. bead-based flow cytometry, Alexa488-MEK5 binding to MEKK3; actives lie on both sides; 0 = blocked by unlabeled MEK5, 100 = vehicle. 290,000 tested, 1.4% active. Mitogen-activated protein kinase kinase kinase 3 (Homo sapiens), Q99759;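 active = binding response more than 3 SD above or below the average of its plate-row segment, actives on both sides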;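 also: Alexa488 bead fluorescence after subtracting the streptavidin-only scavenger bead signal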
Target sequence (Q99759 whole entry, looked up): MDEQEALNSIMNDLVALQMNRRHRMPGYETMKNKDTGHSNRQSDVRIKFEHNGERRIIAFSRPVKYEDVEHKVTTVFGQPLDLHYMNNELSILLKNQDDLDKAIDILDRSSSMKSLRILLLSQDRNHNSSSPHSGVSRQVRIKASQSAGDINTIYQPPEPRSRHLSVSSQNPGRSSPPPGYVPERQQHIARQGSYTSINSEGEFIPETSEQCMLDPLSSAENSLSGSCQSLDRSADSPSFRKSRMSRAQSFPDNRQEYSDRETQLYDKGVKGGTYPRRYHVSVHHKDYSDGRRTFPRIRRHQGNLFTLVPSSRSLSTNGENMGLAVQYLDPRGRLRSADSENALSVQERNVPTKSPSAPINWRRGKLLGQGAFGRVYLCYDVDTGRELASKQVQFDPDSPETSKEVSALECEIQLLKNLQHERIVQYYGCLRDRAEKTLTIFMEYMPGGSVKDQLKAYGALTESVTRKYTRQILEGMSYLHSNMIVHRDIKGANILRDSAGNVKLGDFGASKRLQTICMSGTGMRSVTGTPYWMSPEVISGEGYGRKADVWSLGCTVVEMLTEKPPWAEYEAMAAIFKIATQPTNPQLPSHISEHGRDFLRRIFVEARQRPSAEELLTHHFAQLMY
GRK2 aptamer HTS: compounds blocking aptamer binding on GRK2 – biochemical, human GRK2, bead flow cytometry, HTS, primary screen. FAM-aptamer displacement from GRK2. inhibition of aptamer binding, % at 10 µM. 330,000 tested, 0.59% active;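 active = inhibition of aptamer binding above 40%, roughly 3 SD of noise, on plates passing a quality check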;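 also: median bead fluorescence of bound FAM aptamer so fluorescent compounds give negative values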
MEKK2wt PB1 HTS: modulators of MEK5 binding to wildtype MEKK2, primary screen, biochemical, multiplex bead flow cytometry, Alexa488-MEK5 | Mitogen-activated protein kinase kinase kinase 2 (Homo sapiens), Q9Y2U5 | Alexa488-MEK5 binding to MEKK2 WT; actives lie on both sides | binding response (% of control), % at 10 µM | 290,000 tested, 1.1% active; in the data active = binding response below about 67% or above about 130%
MEKK2 mut-MEK5: MEK5 binding signal on mutant MEKK2 PB1, primary screen, biochemical, multiplex bead flow cytometry, Alexa488-MEK5; Alexa488-MEK5 binding to MEKK2 mutant; percent response, % at 10 µM; 290,000 tested, 0.35% active; AID 1530, 2009; in the data active = percent response above about 24%, passing the limit was not always enough
Beta2AR ag CP1: beta2AR agonists via receptor internalization, confirmation, cell-based, FAP fluorogen, flow cytometry, single point, cherry pick 1 | Am2.2-beta2AR cells, FAP surface receptor; active compounds read low | percent response (surface receptor), % at 10 µM | shares compounds with B2AR ag | 1,100 tested, 25% active;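 active = surface receptor percent response at or below 58%, roughly 3 SD from nonfluorescent compounds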
FAP fluor counter: fluorescence artifact in beta-2AR agonist FAP counterscreen. shares compounds with B2AR ag. Am2.2 cells, FAP fluorogen flow cytometry; active compounds read low. calls only at 10 µM. 1,100 tested, under 10 active;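 active = percent response below a set limit in fluorescence channel 1 and below 50% in channel 8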
* = called active by the depositor; i = inactive; · = no result given.

SMILES | B2AR ag | MEKK3 PB1 HTS | GRK2 aptamer HTS | MEKK2wt PB1 HTS | MEKK2 mut-MEK5 | Beta2AR ag CP1 | FAP fluor counter
COc1cccc(-c2nn3c(-c4ccco4)nnc3s2)c1 | -10.8 | 104.0 | 6.0 | 104.0 | 2.0 | · | ·
Cc1ccc2c(COC(=O)C3CSC4(C)CCC(=O)N34)cc(=O)oc2c1C (configuration not stated) | -0.5 | · | 7.0 | · | · | · | ·
O=C(CCNC(=O)C1CCN(S(=O)(=O)c2ccccc2)CC1)Nc1ccccc1 | 47.9* | 96.0 | 0.0 | 104.0 | 5.0 | 106.7 | i
Cc1ccc(S(=O)(=O)c2ccc([N+](=O)[O-])cn2)cc1 | 65.0* | 105.0 | 4.0 | 103.0 | 8.0 | 73.2 | i
CCOc1ccc(OCC(=O)N(CCC2=CCCCC2)c2c(N)n(Cc3ccccc3)c(=O)[nH]c2=O)cc1 | -2.6 | · | 0.0 | · | · | · | ·
CN(C(=O)c1ccc(NC(=O)Cc2cccc(NC(=O)C3CCN(C(=O)C4CCCC4)CC3)c2)cc1)C1CC1 | -5.2 | · | · | · | · | 132.0 | i
C=CCc1cc(Cl)ccc1OCCCNC(C)C | 62.3* | 99.0 | 0.0 | 112.0 | 26.0 | 98.5 | i
O=C(Nc1ccccc1C(=O)Nc1nncs1)c1ccccc1 | 4.6 | 86.0 | 1.0 | 87.0 | -19.0 | · | ·
C/C=C(/C(=C/C)c1ccc(O)cc1)c1ccc(O)cc1 | -14.6 | 95.0 | 2.0 | 95.0 | 3.0 | 108.3 | i
CN(c1ccccc1)S(=O)(=O)c1cccc(NC(=O)c2ccc(Cl)c([N+](=O)[O-])c2)c1 | 18.5 | · | 2.0 | · | · | · | ·
CCOc1ccc(NC(=O)Nc2ccc3c(c2)nnn3C)cc1 | 59.9* | 101.0 | 0.0 | 103.0 | -1.0 | 101.3 | i
O=C(COc1ccc(S(=O)(=O)N2CCOCC2)cc1)Nc1ccc(Br)cc1 | -1.4 | · | 0.0 | · | · | 102.4 | i
S=C(Nc1ccc(Br)cc1Cl)N1CCCC1 | -3.2 | 102.0 | 0.0 | 104.0 | 4.0 | · | ·
O=C(COC(=O)c1ccccc1C(=O)c1ccc(Cl)c([N+](=O)[O-])c1)NC1CCCCCC1 | 53.0* | 96.0 | 1.0 | 94.0 | -2.0 | 9.7* | i
COCC(=O)Nc1cc(C)cn(Cc2ccccc2Cl)c1=O | -2.8 | 102.0 | 2.0 | 101.0 | 0.0 | · | ·
CN(CC(=O)N1CCN(c2ncccn2)CC1)S(=O)(=O)c1ccc(Cl)cc1 | 111.7* | 103.0 | 2.0 | 97.0 | -2.0 | 27.7* | i
O=S(=O)(Nc1cccc2ncccc12)c1cccs1 | 44.2* | 103.0 | 0.0 | 104.0 | 4.0 | 89.5 | i
CCCc1cc(=O)n2[nH]c(-c3ccc(Cl)cc3)cc2n1 | 1.3 | 106.0 | 0.0 | 113.0 | 5.0 | · | ·
CCOC(=O)C(NC(=O)c1cccc(Cl)c1)(OCc1ccc(F)cc1)C(F)(F)F (configuration not stated) | 7.0 | 122.0 | 0.0 | 99.0 | -1.0 | · | ·
COc1cc(OC)cc(C(=O)N[C@H](C(=O)OCC(=O)N2CCN(S(=O)(=O)c3ccc(C)cc3)CC2)C(C)C)c1 | 8.3 | · | · | · | · | · | ·
COC(=O)c1ccc(CNC(=O)c2cc(COc3cncc(Cl)c3)on2)cc1 | -2.4 | 102.0 | 0.0 | 107.0 | 5.0 | 115.1 | i
CCC(NC(=O)c1cc(COc2ccc(C)nc2)on1)c1ccc(C)cc1 (configuration not stated) | -2.6 | 97.0 | 0.0 | 98.0 | -6.0 | 127.5 | i
COc1ccc(Cl)cc1NC(=S)N1CCC(c2ccc(C)cc2)C1 (configuration not stated) | -4.0 | 106.0 | 0.0 | 103.0 | 4.0 | · | ·
Cc1csc(NC(=O)c2c(O)c3c(n(CC(C)C)c2=O)CCCC3)n1 | -13.3 | 99.0 | 0.0 | 97.0 | -2.0 | · | ·
CC1(C)Cc2c(c(N3CCOCC3)nc3sc4c(NCCN)ncnc4c23)CO1 | 105.3* | · | · | · | · | 10.5* | i
SMILES | B2AR ag | MEKK3 PB1 HTS | GRK2 aptamer HTS | MEKK2wt PB1 HTS | MEKK2 mut-MEK5 | Beta2AR ag CP1 | FAP fluor counter
O=C(CSc1nnc(SCc2ccc(Cl)cc2)s1)N1CCN(C(=O)c2ccco2)CC1 | 2.8 | 100.0 | 22.0 | 100.0 | 2.0 | · | ·
Cc1ccc(Cn2c(N)c(S(=O)(=O)c3cccs3)c3nc4ccccc4nc32)cc1 | 52.2* | 104.0 | 1.0 | 108.0 | 4.0 | 73.9 | i
CN(CC(=O)N1CCN(c2ccccn2)CC1)S(=O)(=O)c1ccccc1 | 50.7* | 110.0 | 1.0 | 112.0 | 14.0 | 59.4 | i
CC(C)Cc1nnc(NC(=O)CCC(=O)Nc2ccc(Cl)cc2)s1 | -4.8 | 101.0 | 1.0 | 101.0 | 3.0 | · | ·
COc1cc(CNC(C)C23CC4CC(CC(C4)C2)C3)cc(OC)c1OC (configuration not stated) | 4.0 | 93.0 | 2.0 | 98.0 | 2.0 | · | ·
O=C(NCc1ccco1)C1(S(=O)(=O)c2ccccc2)CC=CC1 | -10.6 | 100.0 | 2.0 | 103.0 | 0.0 | · | ·
CN(C(=O)CSc1nccc(=O)[nH]1)C1CCCCC1 | 8.7 | · | 0.0 | · | · | · | ·
CCOC(=O)C1(Cc2cccc(Cl)c2)CCCN(C(=O)C(C)(C)C)C1 (configuration not stated) | -5.4 | 103.0 | 9.0 | 104.0 | 1.0 | · | ·
CC(C)N1C(=O)/C(=C/c2nc3ccccc3c(=O)n2-c2ccccc2)c2ccccc21 | 47.1* | · | 1.0 | · | · | 81.9 | i
Cc1cc(-c2ccccc2)nc(SCC(=O)N2CCCC2)n1 | -18.9 | 106.0 | 0.0 | 95.0 | -2.0 | 115.3 | i
COC(=O)CSc1nc(N)c(C#N)c(-c2ccc(O)cc2)c1C#N | 67.2* | 97.0 | 0.0 | 106.0 | -6.0 | 76.0 | i
Clc1ccc(OCc2nnc(SCc3nc4ccccc4[nH]3)n2Cc2ccco2)cc1 | 111.2* | 102.0 | 3.0 | 92.0 | -6.0 | 38.5* | i
Cc1ccc(OCCn2c(=S)[nH]c3ccccc32)c(C(C)C)c1 | 69.0* | 101.0 | 4.0 | 92.0 | -10.0 | 106.3 | i
CCOC(=O)c1c(-c2ccccc2)oc2ccc(O)c(CN3CCCC3)c12 | 95.1* | 104.0 | 0.0 | 130.0 | 8.0 | 106.3 | i
O=C(c1ccco1)N1CCCC(c2nc3c(nnn3Cc3c(Cl)cccc3Cl)c(=O)[nH]2)C1 (configuration not stated) | 50.5* | 101.0 | 1.0 | 97.0 | -2.0 | 124.0 | i
CN1CCN(CCc2nc3cc(NC(=O)COc4ccccc4)ccc3n2C)CC1 | -16.5 | · | 0.0 | · | · | 128.6 | i
CCCCOc1cccc(C(=O)Nc2ccc(NC(=O)c3cccs3)cc2)c1 | 79.5* | 102.0 | 1.0 | 100.0 | -3.0 | 21.4* | i
